Reference: PubChem BioAssay AID602261 (Sanford-Burnham Center for Chemical Genomics, 2012)
Where “and” joins values, the source holds several entries; their conditions need not be identical. Identical values can stand only once. The whole screen tested about 360,000 compounds, of which about 2,400 (0.67%) were called active.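 How the source made its calls: active means compounds whose normalised, plate-corrected inhibition of enzyme fluorescence in the single-dose primary screen is 50% or more; inactive means the rest.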 Only a selection was taken, and actives are over-represented in it overall.

biological target: Fatty acid synthase (Homo sapiens) (UniProt P49327); assay: FAS thioesterase domain inhibitors, primary screen, biochemical, fluorescence intensity, uHTS (AID 602261); conditions: recombinant FAS-TE, OMFH fluorogenic substrate, fluorescence endpoint; at 15 µM; active compounds read high;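 further: 0% = DMSO with enzyme and 100% = substrate without enzyme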
Sequence (P49327 whole entry, looked up, the tested form may be a part): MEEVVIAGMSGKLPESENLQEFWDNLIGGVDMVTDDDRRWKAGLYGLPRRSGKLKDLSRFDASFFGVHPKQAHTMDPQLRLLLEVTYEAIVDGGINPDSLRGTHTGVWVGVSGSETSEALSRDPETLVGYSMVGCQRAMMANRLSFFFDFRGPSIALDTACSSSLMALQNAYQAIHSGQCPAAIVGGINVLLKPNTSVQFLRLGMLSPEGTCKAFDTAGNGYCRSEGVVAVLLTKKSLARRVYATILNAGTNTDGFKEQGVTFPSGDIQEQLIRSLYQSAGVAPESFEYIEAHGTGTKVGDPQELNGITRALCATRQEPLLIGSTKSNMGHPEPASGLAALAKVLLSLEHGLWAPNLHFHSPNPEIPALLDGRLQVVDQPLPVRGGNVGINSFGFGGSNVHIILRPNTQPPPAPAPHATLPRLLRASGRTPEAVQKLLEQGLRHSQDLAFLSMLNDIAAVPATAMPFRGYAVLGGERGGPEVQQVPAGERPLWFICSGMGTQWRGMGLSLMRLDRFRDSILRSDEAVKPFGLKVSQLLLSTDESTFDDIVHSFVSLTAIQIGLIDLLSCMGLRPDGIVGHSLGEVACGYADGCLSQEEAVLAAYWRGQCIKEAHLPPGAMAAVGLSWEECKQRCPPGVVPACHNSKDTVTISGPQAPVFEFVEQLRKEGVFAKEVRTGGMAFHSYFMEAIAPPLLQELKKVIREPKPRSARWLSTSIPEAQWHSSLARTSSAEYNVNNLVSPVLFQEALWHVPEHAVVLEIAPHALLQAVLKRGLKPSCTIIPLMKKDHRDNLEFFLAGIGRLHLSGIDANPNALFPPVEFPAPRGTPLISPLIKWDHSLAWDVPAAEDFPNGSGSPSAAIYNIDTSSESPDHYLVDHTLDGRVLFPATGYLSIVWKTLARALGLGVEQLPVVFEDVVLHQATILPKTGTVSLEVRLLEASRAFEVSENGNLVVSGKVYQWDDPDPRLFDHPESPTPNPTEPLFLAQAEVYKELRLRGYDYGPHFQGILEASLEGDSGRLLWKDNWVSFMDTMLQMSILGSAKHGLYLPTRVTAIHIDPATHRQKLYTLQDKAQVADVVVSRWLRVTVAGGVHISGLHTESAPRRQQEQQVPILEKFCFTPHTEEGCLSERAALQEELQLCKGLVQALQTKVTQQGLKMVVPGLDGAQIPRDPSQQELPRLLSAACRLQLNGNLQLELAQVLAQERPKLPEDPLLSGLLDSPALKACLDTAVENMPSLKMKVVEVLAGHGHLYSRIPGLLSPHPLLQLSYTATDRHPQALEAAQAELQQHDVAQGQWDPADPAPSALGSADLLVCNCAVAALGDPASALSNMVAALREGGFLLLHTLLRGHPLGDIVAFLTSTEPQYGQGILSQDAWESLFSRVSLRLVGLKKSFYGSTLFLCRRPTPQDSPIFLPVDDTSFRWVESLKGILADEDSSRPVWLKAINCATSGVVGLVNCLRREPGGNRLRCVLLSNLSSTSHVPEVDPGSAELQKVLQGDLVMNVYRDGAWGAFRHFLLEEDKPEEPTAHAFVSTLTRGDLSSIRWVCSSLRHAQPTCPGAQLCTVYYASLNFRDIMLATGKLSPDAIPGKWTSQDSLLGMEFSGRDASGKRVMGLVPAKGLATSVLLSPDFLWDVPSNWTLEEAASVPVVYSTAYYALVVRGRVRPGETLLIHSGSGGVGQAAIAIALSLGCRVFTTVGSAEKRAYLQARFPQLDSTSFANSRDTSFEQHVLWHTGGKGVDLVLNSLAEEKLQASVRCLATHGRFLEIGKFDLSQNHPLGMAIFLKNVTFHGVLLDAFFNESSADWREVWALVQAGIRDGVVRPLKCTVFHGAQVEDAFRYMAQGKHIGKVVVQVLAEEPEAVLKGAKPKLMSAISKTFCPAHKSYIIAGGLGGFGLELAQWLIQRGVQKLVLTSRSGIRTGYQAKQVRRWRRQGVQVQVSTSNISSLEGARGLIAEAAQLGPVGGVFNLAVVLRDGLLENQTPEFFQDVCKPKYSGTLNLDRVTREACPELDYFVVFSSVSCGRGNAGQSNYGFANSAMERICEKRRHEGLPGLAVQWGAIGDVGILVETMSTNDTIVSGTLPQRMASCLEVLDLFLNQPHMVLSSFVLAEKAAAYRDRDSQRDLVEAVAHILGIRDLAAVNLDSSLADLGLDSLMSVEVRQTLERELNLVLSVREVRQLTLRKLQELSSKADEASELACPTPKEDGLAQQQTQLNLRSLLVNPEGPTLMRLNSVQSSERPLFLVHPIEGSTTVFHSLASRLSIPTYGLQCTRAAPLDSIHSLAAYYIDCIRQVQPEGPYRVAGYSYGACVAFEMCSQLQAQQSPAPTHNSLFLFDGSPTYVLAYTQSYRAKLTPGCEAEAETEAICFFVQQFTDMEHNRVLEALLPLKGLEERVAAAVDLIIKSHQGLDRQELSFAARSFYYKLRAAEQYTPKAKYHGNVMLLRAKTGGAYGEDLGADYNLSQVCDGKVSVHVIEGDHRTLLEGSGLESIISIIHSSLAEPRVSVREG

inhibition, inactive:
Cc1nn(Cc2ccc(F)cc2)c(C)c1NC(=O)c1noc2c1CCc1ccccc1-2 17.6%
COc1ccc(NC(=O)CCn2ccnc2)c(OC)c1 -2.6%
Cn1c(NN)nc2sc3c(c2c1=O)CCC3 0%
O=C(NCc1ccco1)/C(=C/c1ccco1)NC(=O)c1ccccc1 -4.1%
COc1ccccc1C1CCN(C(=S)Nc2ccc(Br)cc2)CC1 31%
O=C(CN1CCC(NC(=O)Nc2ccccc2)CC1)Nc1cccc([N+](=O)[O-])c1 1.8%
NS(=O)(=O)c1cccc(NC(=O)COC(=O)c2cc([N+](=O)[O-])ccc2N2CCCC2)c1 26.9%
CCCCN(CC(=O)Nc1cccc(S(=O)(=O)N2CCCC2)c1)Cc1nc2ccccc2c(=O)[nH]1 8.2%
O=C(O)CCS(=O)(=O)c1ccc(-c2ccccc2)cc1 -1.5%
COc1ccc(C(=O)NC(=S)N2CCCCC2c2cccnc2)cc1OC (stereo not given) -3.7%
Cc1nc2c(OCc3cccc(Cl)c3)cccn2c1N(C)CC1CC1 17.1%
Cc1cccc(CN2CCN(Cc3cnn(-c4ccccc4F)c3)CC2CCO)n1 (stereo not given) -8%
CCN(CC)C(CNC(=O)CSc1nnnn1-c1cccc(F)c1)c1ccco1 (stereo not given) -1.2%
COc1ccc2[nH]c3c(c2c1)CCN1C(=O)C(CC(=O)NCCCN(C)C)C[C@H](C(=O)N2CCOCC2)[C@@]31CCC1CCCC1 (stereo not given in full) 43.3%
CCOC(=O)C1=CN(Cc2ccc(Br)cc2)S(=O)(=O)NC1C (stereo not given) 9.4%
CCCCCCN1CCN(C2CN(Cc3cn(Cc4ccc(F)cc4)nn3)S(=O)(=O)C2)CC1 (stereo not given) -7.8%
Cc1ccc([C@@H]2CC(=O)[C@@H]3CN(S(=O)(=O)c4ccc(C)cc4)[C@H](c4ccccc4F)C[C@@H]3N2S(=O)(=O)c2ccc(Cl)cc2)cc1 12.3%
NS(=O)(=O)c1ccc(N=Cc2ccc(Br)s2)cc1 -8.2%
COc1cc(C2C(C(=O)c3cccs3)=C(O)C(=O)N2CCN2CCOCC2)ccc1OCCC(C)C (stereo not given) 0.8%
Cc1ccccc1-c1nc(NC(C)C)nc2cc(-c3ccccc3)sc12 13%
CC(C)(C)OC(=O)NCCCCCNC(=O)c1[nH]cnc1C(=O)Nc1nccs1 -15.7%
CC(=O)c1sc(NC(=O)C2=NN(c3ccccc3)C(=O)CC2)nc1C -6.4%
NC(=O)COC(=O)c1sc2cc(F)ccc2c1Cl 5%
CCOC(=O)/C(=N\Nc1cc(Cl)ccc1Cl)N1CCN(C)CC1 3.8%
O=S(=O)(Nc1cccc(Oc2ccc(Cl)cc2)n1)c1ccc(F)cc1 8.1%
CC(=O)c1sc(N)nc1C -11.2% and -7.8%
O=C(CCC1CCCCC1)Nc1cc(C(F)(F)F)ccc1N1CCOCC1 34.3%
Cc1ccc(N2C(=O)S/C(=C/c3cn(C)c4ccccc34)C2=O)cc1 28.7%
Cn1c(=O)n(C)c2cc(NS(=O)(=O)c3ccc(F)cc3)ccc21 -7.3%
COc1cc(OC)cc(-c2cc3nc(C4CCN(C(=O)OC(C)(C)C)CC4)cc(=O)n3[nH]2)c1 -5.7%
O=C1OCCN1C(=O)[C@H]1[C@H](c2ccc(F)cc2)C(c2ccccc2)=NN1c1ccc(Br)cc1 46.2%
O=C(NCc1ccccc1)C1CCCN(c2nc3ccsc3c(=O)s2)C1 (stereo not given) -1.5%
O=C1OCCN1C(=O)[C@H]1[C@H](c2ccccc2)C(c2ccc(F)cc2)=NN1c1ccccc1 41.9%
CN1CCN(Cc2nc3c(c(=O)n(C)c(=O)n3C)n2Cc2cccc3ccccc23)CC1 17.2%
Cc1cccc(CN2CCC(CNC(=O)Nc3ccc(F)c(Cl)c3)CC2)c1 2.9%
CNC(=O)c1[nH]cnc1C(=O)N[C@@H](CC(C)C)C(=O)OC(C)(C)C -5.3%
CC(C)C[C@@H]1Cc2[nH][nH]c(=O)c2[C@H](CCc2ccccc2)O1 -59.6%
CSc1n[nH]c(=S)n1N -4.3%
Cc1cccc(N2CCN(C(=O)c3cc4c(=O)[nH]c5ccccc5c4n3C)CC2)c1C 5%
Cc1ccc2c(c1)NC(=O)[C@@]1(C)[C@@H](c3ccccc3)[C@H]3COc4ccc(Cl)cc4[C@@H]3N1C2=O 15.6%
CCCCOC(=O)NCN1C(=O)C2C3C=CC(C3)C2C1=O (stereo not given) -2.4%
CC1(C)OC(=O)N2CCc3ccccc3C21C (stereo not given) -4.7%
COCCCNCC(=O)Nc1sc(C)c(C)c1C(=O)OC -3.7%
COc1cccc2c1CCC(NC(C)=O)C2=O (stereo not given) -7.2%
Cc1ccc(Nc2cc(C)nc3c(C)ccc([N+](=O)[O-])c23)cc1 25%
Cc1cccc(N(CC(=O)N2CCCC2)S(C)(=O)=O)c1C -4.4%
CC(C)(C)OC(=O)NCCCCCNC(=O)c1nc[nH]c1C(=O)NCc1ccccc1 8.2%
Cc1ccc(NC2(C#N)C(=O)Nc3ccccc32)cc1 (stereo not given) -3.6%
O=C(O)c1ccccc1-c1ccccc1C(=O)Nc1ccccc1Br -0.4%
CCNC(=O)NNC(=O)C1CC(c2cccs2)=NO1 (stereo not given) -1.4%
COc1ccc(C2=NN(C(=O)c3ccccc3C(=O)O)C(c3ccccc3O)C2)cc1 (stereo not given) -6.4%
COc1ccc(CNC(=O)C2CC(c3ccc(C(F)(F)F)cc3)=NO2)cc1 (stereo not given) -1.7%
Cc1ccc(C(=O)N/C(=C\c2cn(C)c3ccccc23)C(=O)N2CCN(C)CC2)cc1 -5%
CC(=O)c1ccc(N2CCN(S(=O)(=O)c3ccc4c(c3)CC(=O)N4C)CC2)cc1 8.9%
Cc1ccc(NC(=O)/C(=C\c2ccccc2)NC(=O)c2ccco2)cc1 0%
O=C(Nc1ccc(S(=O)(=O)N2CCOCC2)cc1)C1CCN(S(=O)(=O)c2ccc(Cl)cc2)CC1 28.3%
Cc1ccc(NC(=O)N2CCC(O)(c3cccnc3)CC2)cc1 -3.3%
O=S(=O)(NCCCCCCNS(=O)(=O)c1c(F)cccc1F)c1ccc2c(c1)OCCO2 3.8%
COc1ccc(S(=O)(=O)Nc2ccc(F)cc2)c(C)c1C 1.1%
CN(C)CCNc1ccc(-c2n[nH]c(=O)c3ccccc23)cc1[N+](=O)[O-] -2.9%
CN(C)C(CNC(=O)Cc1ccc([N+](=O)[O-])cc1)c1ccccc1 (stereo not given) 3.9%
Cc1cc(S(=O)(=O)N2CCOCC2)ccc1OCC(=O)N1CCOCC1 -2.5%
COC(=O)c1c(NC(=O)CN2CCN(S(=O)(=O)c3ccccc3[N+](=O)[O-])CC2)sc2c1CCC(C)C2 (stereo not given) 38.1%
CCNc1c(NS(=O)(=O)c2ccc(C3CCCCC3)cc2)c(=O)oc2ccccc12 5.3%
N#CCCN(C(=O)COC(=O)C1CCN(c2ccc(C(F)(F)F)cn2)CC1)c1ccc(F)cc1 18.7%
COc1ccc(C(c2nnnn2Cc2cccs2)N2CCN(c3ccccc3)CC2)cc1OC (stereo not given) 14.2%
COc1ccc(C(=O)N(C)CC(O)c2ccccc2)cc1OC1CCN(C(C)=O)CC1 (stereo not given) 0.7%
Cc1cc(Cl)ccc1OCCCC(=O)Nc1cccc(-n2cnnn2)c1 30.3%
O=C1CCC/C(=N\NC(=O)NC2CCCCC2)C1 -1%
O=C1c2ccccc2S(=O)(=O)c2cc(N3CCN(c4ccccn4)CC3)ccc21 12.8%
CC(=O)Nc1ccc(N2C(=O)C3C4CC(=O)C(c5ccccc54)C3C2=O)cc1 (stereo not given) -10%
CCN(CC)c1ccc(S(=O)(=O)N2CCOCC2)cc1NC(=O)CSc1cccc[n+]1[O-] -33.9%

inhibition, active:
CCCCOC(=O)CNc1nnc(SCC(=O)OCC)[nH]c1=O 50.2%
Cc1ccc(S/C(=N\S(=O)(=O)c2ccc(Cl)cc2)c2ccccc2)cc1 57.1%
CCOC1=C2[C@H]([C@H]3C(=O)N(c4ccccc4)C(=O)[C@H]3C1)[C@@H](c1ccccc1)N(S(=O)(=O)c1ccc(C)cc1)[C@H]2c1ccccc1 69.2%
CC(C=Cc1ccccc1)=NNS(=O)(=O)c1ccc([N+](=O)[O-])cc1 58.3%
Cc1ccc(C)c(NC(=O)CSc2nc3c(oc4ccccc43)c(=O)n2-c2ccccc2)c1 62.3%
COc1ccc([N+](=O)[O-])cc1NC(=O)c1ccc(N(Cc2ccccc2C)S(C)(=O)=O)cc1 62.6%
Cc1sc2nc(-c3ccccc3F)oc(=O)c2c1C 54.7%
O=C(Nc1ccc(N2C(=O)c3cccc4cccc(c34)C2=O)cc1)c1ccc(N2CCCCC2)c([N+](=O)[O-])c1 56.4%
O=C1C2N=NN(CC(=O)N3N=C(c4cccc5ccccc45)CC3c3ccccc3)C2C(=O)N1c1ccccc1 (stereo not given) 84.2%
CC(C)(C)NC(=O)NC(=O)COC(=O)Cc1ccc(Cl)cc1Cl 69.5%
COc1ccc2nc(Nc3nc4cc5c(cc4s3)OCCO5)sc2c1 66.6%
COc1ccc(NC(=O)/C(Cl)=C(/Cl)S(=O)Cc2ccc(C)cc2)cn1 (stereo not given) 53.3%
CCN(C(=O)CSc1ncnc2c1cnn2-c1ccccc1)C1CCS(=O)(=O)C1 (stereo not given) 57.4%
CC1=CC(=C(C#N)c2nc3ccccc3s2)C=C(C)N1c1ccc(F)cc1F 59.2%
Cc1cccc(N2C(=O)N3[C@H](c4ccc(F)cc4)[C@@H]4C(=O)N(C5CCCCC5)C(=O)[C@@H]4[C@]3(Cc3ccccc3)C2=O)c1 90.1%
CCOc1ccc(Br)cc1S(=O)(=O)Nc1ccc(C(=O)OC(C)C(=O)N(C)c2ccccc2)cc1 (stereo not given) 53.8%
COCCNC(=O)CCCn1c(=O)c2ccccc2n(Cc2cccc([N+](=O)[O-])c2)c1=O 55.7%
COc1ccc([N+](=O)[O-])cc1NC(=O)COC(=O)/C=C/c1ccco1 71.2%
